# Source: ChEMBL document CHEMBL4513216, “Probing the Open Global Health Chemical Diversity Library for Multistage-Active Starting Points for Next-Generation Antimalarials” (ACS Infect Dis, 2020)
# The whole screen tested about 65,000 compounds, of which about 2,100 (3.2%) showed an effect of 50% or more. The median lay at about -52%. The entries come from a sample that favours strong results as a whole.
# Test system: Plasmodium falciparum
# Test: Screen against P. falciparum Asexual Blood Stage (ABS), at 5uM
# Assay type: functional, Dd2
# Conditions: tested at 5 uM
row,SMILES,INHIBITION [%]
1,Cc1cc(C(C)C(=O)N2CCCN(Cc3cscn3)CC2)c(C)o1 (centres undefined),-136
2,COc1cccc(CNCCNS(=O)(=O)Cc2ccccc2)c1,55.5
3,O=C(NCC1CCCCC1)NC1CCCc2c1cnn2CCO (centres undefined),-133
4,COCCN1CC[C@@H]2OC[C@H](C(=O)N(C)Cc3ccccn3)C[C@@H]2C1,11.1
5,CCN1CC(C(=O)NCCOc2ccc3c(c2)OCO3)CC1=O (centres undefined),-196
6,COc1ccccc1C(C)(C)NCc1ccco1,65.7
7,CC(C)(C)c1nnc(CN2CCCC(Cn3cncn3)C2)o1 (centres undefined),-204
8,NC(=O)CCC1CCCN(Cc2cnc(N3CCCCC3)nc2)C1 (centres undefined),-84.4
9,Cn1cc(CN2CCCC3(COCCN(Cc4c[nH]nn4)C3)C2)cn1 (centres undefined),-58.4
10,Cc1ccc(N2CCN(C(=O)CN3C[C@H]4CC[C@@H]3C4)CC2=O)cc1,-73.1
11,O=C(c1cc(Cl)c[nH]1)N1CCCC(c2cc(C(F)(F)F)[nH]n2)C1 (centres undefined),20.5
12,CCn1nc(C)c(CN(Cc2ccccn2)Cc2ccccc2Cl)c1C,-33.9
13,Cc1cccc2c(CCNC(=O)NCCC[S+](C)[O-])c[nH]c12 (centres undefined),-85.3
14,CCCN1CCc2nc(N3CCOCC3)nc(NC(C)C)c2C1,-33.6
15,COCCNc1nc2c(c(NCC3CCOC3)n1)CCNCC2 (centres undefined),-47.9
16,CN(C)C(=O)C1CCC2(CCN(Cc3ccc4ccccc4n3)CC2)O1 (centres undefined),-19
17,CCOCc1nc(-c2ccc(F)cc2Cl)n(C)n1,-121
18,Cc1nc(C(=O)NC2CCN(CCOc3ccc(Br)cc3)CC2)cs1,50
19,O=C(NCCN1CCCC1)C1(c2ccc(Cl)cc2)CCOCC1,63.7
20,Cc1ncoc1C(=O)N1CCOC(Cc2ccccc2)C1 (centres undefined),-121
21,CC(C)(C)c1nc(NS(=O)(=O)c2cccc(F)c2)no1,-71.4
22,Cc1ccc(C(=O)N2CCC3(CC2)CC(N2CCOCC2)C3)cc1,-158
23,CN1[C@@H](C(=O)NCC2CC2)C[C@@H]2CN(Cc3ccoc3)C[C@@H]21,30.4
24,O=C(O)c1ccnc(SCC(F)(F)F)c1,-13.4
25,CCN(CC)S(=O)(=O)N(Cc1ccccn1)Cc1ccccc1C,-6.79
26,CCNC(=O)[C@@H]1C[C@H](N)CN1c1cc(C(F)(F)F)nc(N(C)C)n1,20.4
27,Cc1cccc(-c2nccnc2C2CCCN(C)C2)c1C (centres undefined),2.65
28,CNS(=O)(=O)c1cccc(C(C)NCc2ccc(C)c(C)c2)c1 (centres undefined),63.4
29,Cn1ccnc1C(NCc1ccc(Br)cc1)c1ccccc1 (centres undefined),52.2
